This is a sample that favours compounds with a hit; in the whole collection about 12% have one here.
Cav32 inh – blocks human Cav3.2 T-type calcium channel. B-score at 10 µM. Cav3.2-expressing cells, Fluo-4 calcium fluorescence FDSS; active compounds read low. AID 449739. actives 4% (n = 100,000). O95180;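 active = single-dose well whose peak fluorescence ratio is a statistical outlier from its plate by either plate-standardised score or position-corrected B-score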
PostGolgi yeast – growth inhibition of a yeast mutant, post-Golgi transport screen. post-Golgi transport phenotypic cell assay. inhibition, % at 10 µM. actives 0.9% (n = 98,000);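 note: yeast cells grown in 1536-well plates; yeast grown about 18 h at 30C before absorbance read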
DAT uptake mod – changed human dopamine transporter uptake under cocaine IC80; B-score at 10 µM; actives 1.3% (n = 110,000); Q01959; LLC-PK1 hDAT cells, [14C]-dopamine uptake with cocaine IC80; actives deviate in either direction; AID 449768;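 active = Z score or B-score, a plate-position-corrected score, falls beyond the plate's 99.7% confidence bounds, in either direction; inactive = both scores lie inside the 99.7% bounds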
D1 allo mod – allosteric modulators of human D1 dopamine receptor | P21728 | HEK293 D1, CRE-luciferase, dopamine EC30 potentiation; actives deviate in either direction | B-score at 10 µM | actives 5.9% (n = 58,000) | AID 641;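 active = luminescence count or its row- and column-corrected plate score outside the 99.7% band of the plate's sample wells, on either side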
Target sequence (P21728 whole entry, looked up): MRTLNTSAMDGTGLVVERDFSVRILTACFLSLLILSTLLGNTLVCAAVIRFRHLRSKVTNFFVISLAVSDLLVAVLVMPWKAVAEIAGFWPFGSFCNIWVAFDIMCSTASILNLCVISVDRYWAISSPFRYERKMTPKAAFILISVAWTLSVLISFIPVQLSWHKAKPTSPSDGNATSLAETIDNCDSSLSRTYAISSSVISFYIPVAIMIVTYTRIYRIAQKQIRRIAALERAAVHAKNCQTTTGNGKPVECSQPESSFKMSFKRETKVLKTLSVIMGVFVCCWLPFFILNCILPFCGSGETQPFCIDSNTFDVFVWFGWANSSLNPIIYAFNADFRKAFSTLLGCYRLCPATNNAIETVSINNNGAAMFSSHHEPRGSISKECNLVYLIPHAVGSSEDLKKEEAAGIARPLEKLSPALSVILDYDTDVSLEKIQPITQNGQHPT
PLAP act – activators of human placental alkaline phosphatase | purified PLAP enzyme, luminescent substrate read-out; active compounds read high | AID 696 | activation fold at 20 µM | actives 1.2% (n = 96,000); in the data active = activation fold above about 2
PostGolgi ctrl – yeast control strain growth, post-Golgi counter-screen. efflux-deficient yeast background strain, growth absorbance A615, 16 h. inhibition, % at 10 µM. AID 738. actives 5% (n = 98,000)
Each line names hits and unclear results; the compound was inactive in the other large screens. Cut-off read from the data, not from the text of the source, unless noted: active = inhibition above about 30%; inactive = the rest.

CC(O)[C@H]1CNC(=O)C(=O)N1CCC12CC3CC(CC(C3)C1)C2 (stereo partly drawn)	none (no result: PostGolgi yeast, D1 allo mod, PLAP act, PostGolgi ctrl)
Cc1ccccc1NC(=O)C1CCC(C)(C(=O)O)C1(C)C (stereo not drawn)	none (no result: Cav32 inh)
O=C1/C(=C\c2cccnc2)CCc2ccccc21	none (no result: Cav32 inh, DAT uptake mod, D1 allo mod)
O=C(Nc1ccccc1Cl)O/N=C/c1ccncc1	none (no result: PostGolgi yeast, D1 allo mod, PLAP act, PostGolgi ctrl)
O=C(O)c1ccc(NS(=O)(=O)c2cc(Cl)ccc2Cl)cc1O	none
O=C(CCC1COc2ccccc2O1)Nc1ccc(Cl)cn1 (stereo not drawn)	Cav32 inh -5.9
Cc1cc(C)n(CC(O)Cn2c3ccc(Cl)cc3c3cc(Cl)ccc32)c(=O)n1 (stereo not drawn)	PostGolgi yeast 98.9, PostGolgi ctrl 99.1 (no result: D1 allo mod)
COC(C[C@H]1O[C@H]1[C@H](O)COCc1ccccc1)OC	none (no result: PostGolgi yeast, D1 allo mod, PLAP act, PostGolgi ctrl)
O=C(CCCN1C(=O)c2ccccc2C1=O)NC1CCCCCC1	none (no result: D1 allo mod)
c1csc(C2=Nn3c(nnc3-c3ccncc3)SC2)c1	none (no result: D1 allo mod)
COc1ccc2c(c1)c1nnc(SC)nc1n2C	PostGolgi yeast 58, PostGolgi ctrl 87
Clc1ccc(CSc2nnc(CNc3cccc(Cl)c3)o2)cc1	PostGolgi ctrl 45 (no result: Cav32 inh, DAT uptake mod, D1 allo mod)
Cc1[nH]c2c(C)cccc2c1CCNC(=O)c1ccc2c(c1[N+](=O)[O-])C(=O)c1ccccc1C2=O	PostGolgi ctrl 40 (no result: D1 allo mod)
CCC(=O)Nc1c(C#N)c2nc3ccccc3nc2n1C1CCCCC1	PostGolgi ctrl 37
COc1ccc(NC(=O)C2CCCN2S(=O)(=O)c2ccc3c(c2)CCC(=O)N3)cc1 (stereo not drawn)	Cav32 inh -4.1
CCCCN1CC[C@H]2C=CC[C@@H](C(=O)Nc3ccccc3)[C@H]2C1=O	none (no result: PostGolgi yeast, D1 allo mod, PLAP act, PostGolgi ctrl)
O=C(Nc1nccs1)C1CCCN1S(=O)(=O)c1ccc(Cl)cc1 (stereo not drawn)	none
CC(C)CN(CC(C)C)S(=O)(=O)c1cc([N+](=O)[O-])ccc1N1CCCCCC1	Cav32 inh -5.2 (no result: D1 allo mod)
COc1ccc(Br)cc1S(=O)(=O)n1ccnc1C	DAT uptake mod 2.7
CCCNC(=O)C1CC(c2cccc(F)c2)=NO1 (stereo not drawn)	none (no result: PostGolgi yeast, D1 allo mod, PLAP act, PostGolgi ctrl)
O=C(NC(C(=O)c1ccccc1)N1CCCCC1)c1ccccc1 (stereo not drawn)	PostGolgi yeast 38
Cn1c(=O)c2c(nc(Br)n2CCc2ccccc2)n(C)c1=O	D1 allo mod -3.8
NC(=O)c1ccccc1NS(=O)(=O)c1cccs1	DAT uptake mod -3.2
CCOC(=O)c1c(C)[nH]c(C(=O)OCC(=O)N2CCN(S(=O)(=O)c3ccccc3)CC2)c1C	none
Cc1nnc(SCC(=O)N2CCC(c3noc4ccc(F)cc34)CC2)s1	none
Cc1c(NC(=O)/C(=C\c2ccccc2)NC(=O)c2ccccc2)c(=O)n(-c2ccccc2)n1C	DAT uptake mod -8.8 (no result: D1 allo mod)
Cc1cc(C)c(OCC(=O)Nc2cccc(NC(=O)c3ccco3)c2)c(Br)c1	Cav32 inh -4.4 (no result: PostGolgi yeast, PostGolgi ctrl)
Oc1ccc(CNCC2COc3ccccc3O2)cc1 (stereo not drawn)	none (no result: D1 allo mod)
O=CN1CC(=O)N(c2ccccc2)c2c([nH]c3ccccc23)C1	none
Cc1ccc(N(CC(O)CN2CCCC2)S(=O)(=O)c2ccc(C)cc2)cc1 (stereo not drawn)	PostGolgi ctrl 46
CCn1c(COc2ccc(C)cc2)nnc1SCc1ccc(C#N)cc1	DAT uptake mod 3.02 (no result: D1 allo mod)
CC(C)n1c(N2CCN(C(=O)c3cccs3)CC2)nc2ccccc21	none (no result: Cav32 inh)
COCCN(CC(=O)NCc1ccccc1)C(=O)CCC(=O)Nc1ccccn1	none
COc1ccc(NC(=S)NC(NC(=O)c2ccc(Cl)cc2Cl)C(Cl)(Cl)Cl)c([N+](=O)[O-])c1 (stereo not drawn)	Cav32 inh -5.1, PostGolgi yeast 69 (no result: D1 allo mod)
O=S1(=O)c2ccccc2C(CCO)N1Cc1ccccc1 (stereo not drawn)	none (no result: PostGolgi yeast, D1 allo mod, PLAP act, PostGolgi ctrl)
CCN(CC)CCCN(Cc1cc2cc3c(cc2[nH]c1=O)OCCO3)C(=O)Nc1ccc(F)cc1	PostGolgi yeast 35
CCOc1ccccc1NC(=O)N1CCCC(c2nc3c(nnn3Cc3ccc(C)cc3)c(=O)[nH]2)C1 (stereo not drawn)	none
